The text below walks through data of PubChem BioAssay (NCI).

About 83,000 compounds went through this panel and 20% of them were active in at least one assay; those are over-represented in the sample as a whole.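 Assay: single dose, 48 h. Readout: percent growth (0 = no net growth; negative = cell death). Active: <10.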 Unmarked numbers belong to inactive results. Activity calls are given as the source filed them.

Among the test systems are RPMI-8226 leukemia; OVCAR-8 ovarian; OVCAR-5 ovarian; OVCAR-4 ovarian; SK-OV-3 ovarian; IGROV1 ovarian; OVCAR-3 ovarian; HS 578T breast; NCI/ADR-RES ovarian; T-47D breast; BT-549 breast; MDA-MB-435 melanoma; SW-620 colon; MCF7 breast; KM12 colon; MDA-MB-468 breast; HCT-116 colon; HCC-2998 colon.
What all share (assay): NCI-60 one-dose screen, 48 h (100 = growth as untreated, 0 = no growth, -100 = all killed)
Holding throughout (details): 10 µM

Regarding `CC(=O)Nc1ccc(-n2cnc3cc(-c4ccc(O)cc4)ccc32)cc1F`, the growth was 14.3% in the assay on RPMI-8226 leukemia; 15.9% in the assay with OVCAR-8 ovarian; 42.7% in the assay with OVCAR-5 ovarian; 61% in the assay on OVCAR-4 ovarian; 13% in the assay on SK-OV-3 ovarian; 35.9% in the assay with IGROV1 ovarian. For the same compound, the growth was 6.74% (active) in the assay with OVCAR-3 ovarian; 18.7% in the assay with HS 578T breast; 4.16% (active) with NCI/ADR-RES ovarian; 29.9% in the assay on T-47D breast; 60.3% in the assay with BT-549 breast; -25.7% (active) with MDA-MB-435 melanoma. Also, the growth is 28.2% in the assay with SW-620 colon, 26.3% with MCF7 breast, 4.96% (active) in the assay with KM12 colon and -12.3% (active) in the assay on MDA-MB-468 breast.

In the case of `O=C(c1ccc(O)cc1)C1[C@H](c2ccc(Br)cc2)[C@@H](c2ccccc2)NC12C(=O)Nc1ccccc12` (stereo not given in full), the growth in the assay on RPMI-8226 leukemia is 23%; in the assay on OVCAR-8 ovarian, 32.4%; in the assay on OVCAR-5 ovarian it was 58.7%; with OVCAR-4 ovarian, 34.1%; in the assay with SK-OV-3 ovarian it was 77.3%; in the assay with IGROV1 ovarian, 25.8%. The growth in the assay with OVCAR-3 ovarian is 15%; in the assay on HS 578T breast, 28.5%; with NCI/ADR-RES ovarian, 22.4%; in the assay with T-47D breast, 38.4%; with BT-549 breast, 116%; with MDA-MB-435 melanoma it was 13.4%. The growth in the assay on SW-620 colon was 26.2%; with MCF7 breast it was 8.43% (active); in the assay with HCT-116 colon, 17.3%; with KM12 colon, 1.31% (active); with MDA-MB-468 breast, 0.478% (active).

Take `O=C1NC(=NC2CCCCCC2)N/C1=C\c1ccc2ncoc2c1`: the growth with RPMI-8226 leukemia was 35.9%; in the assay with OVCAR-8 ovarian it was 27.3%; with OVCAR-5 ovarian, 50.3%; in the assay on OVCAR-4 ovarian, 62%; in the assay with SK-OV-3 ovarian, 24.4%; in the assay with IGROV1 ovarian it was 34.6%. Besides, the growth in the assay with OVCAR-3 ovarian was -3.02% (active); in the assay with HS 578T breast, 42%; in the assay on NCI/ADR-RES ovarian, 41.1%; in the assay with T-47D breast it was 18.9%; with BT-549 breast, 9.37% (active); in the assay with MDA-MB-435 melanoma, 37.8%. Moreover, the growth in the assay on SW-620 colon was 11.3%; in the assay with MCF7 breast it was 13%; in the assay on HCT-116 colon it was 23.5%; in the assay on KM12 colon it was 30%; with MDA-MB-468 breast, -3.48% (active).

With `CONC[C@]1(C)C=C2C(=O)[C@](C)(O)C3(CC3)C(C)=C2[C@H]1O`, the growth in the assay on RPMI-8226 leukemia was 54.3%; in the assay with OVCAR-8 ovarian, -6.95% (active); with OVCAR-5 ovarian it was -44.2% (active); in the assay with OVCAR-4 ovarian, -17.4% (active); in the assay on SK-OV-3 ovarian, -14.4% (active); in the assay on IGROV1 ovarian it was -15.4% (active). Also, the growth in the assay on OVCAR-3 ovarian is -20.4% (active); with HS 578T breast it was -12.4% (active); in the assay with T-47D breast it was 0.0161% (active); with BT-549 breast it was -63.6% (active); with MDA-MB-435 melanoma it was -84.7% (active); with SW-620 colon, 3.2% (active). The growth in the assay with MCF7 breast was -36.3% (active); with HCT-116 colon, 14.5%; in the assay on HCC-2998 colon it was -76.9% (active); in the assay on KM12 colon it was 7.08% (active); in the assay on MDA-MB-468 breast, -90.8% (active).

Consider `COc1ccc(CCN2C(=O)/C(=C/c3csc(C#N)n3)SC2=S)cc1`, for which the growth is -0.42% (active) in the assay on RPMI-8226 leukemia; -5.34% (active) in the assay with OVCAR-8 ovarian; 76.7% in the assay on OVCAR-5 ovarian; 38.4% with OVCAR-4 ovarian; 96.3% in the assay with SK-OV-3 ovarian; 26.8% in the assay on IGROV1 ovarian. Besides, the growth in the assay on OVCAR-3 ovarian was -39% (active); with HS 578T breast, 16.9%; in the assay with NCI/ADR-RES ovarian, 47%; in the assay on T-47D breast, -5.27% (active); with BT-549 breast, -44.6% (active); with MDA-MB-435 melanoma, -23.6% (active). Moreover, the growth with SW-620 colon was -14.6% (active); in the assay with MCF7 breast it was -0.841% (active); in the assay on HCC-2998 colon it was -32.8% (active); in the assay with KM12 colon it was -61.4% (active); with MDA-MB-468 breast, -67.2% (active).

For the compound `CCN1CCN(c2ccc(NC(=O)Nc3ccc(-c4cc(C(=O)NC)c5ncccc5n4)cc3)cc2C(F)(F)F)CC1`, the growth in the assay on RPMI-8226 leukemia was -50.3% (active); with OVCAR-8 ovarian, -94.1% (active); in the assay with OVCAR-5 ovarian, -100% (active); with OVCAR-4 ovarian it was -100% (active); in the assay with SK-OV-3 ovarian it was -88.7% (active); in the assay on IGROV1 ovarian, -98.2% (active). Also, the growth is -100% (active) in the assay with OVCAR-3 ovarian; -51.5% (active) in the assay on HS 578T breast; -65.3% (active) in the assay on NCI/ADR-RES ovarian; 49.4% in the assay on T-47D breast; -100% (active) in the assay with MDA-MB-435 melanoma; -100% (active) with SW-620 colon. Besides, the growth was -83.1% (active) with MCF7 breast; -100% (active) in the assay with HCT-116 colon; -100% (active) in the assay on HCC-2998 colon; -98.8% (active) in the assay with KM12 colon; -96.4% (active) with MDA-MB-468 breast.

Turning to `CC1=C(C(=O)OC(C)C)C(c2ccc(O)cc2)NC(=S)N1` (stereo not given), the growth was 95.7% with RPMI-8226 leukemia; 130% with OVCAR-8 ovarian; 116% in the assay on OVCAR-5 ovarian; 115% in the assay on OVCAR-4 ovarian; 107% in the assay with SK-OV-3 ovarian; 110% with IGROV1 ovarian. Besides, the growth was 105% in the assay with OVCAR-3 ovarian; 103% with HS 578T breast; 102% in the assay on T-47D breast; 110% in the assay with MDA-MB-435 melanoma; 120% in the assay with SW-620 colon; 97.7% with MCF7 breast. The growth in the assay on HCT-116 colon is 98.1%; with HCC-2998 colon, 107%; in the assay on KM12 colon it was 106%; in the assay with MDA-MB-468 breast, 99%.

For the compound `CC(=O)Nc1ccc(-n2cnc3cc(-c4ccc(O)cc4)ccc32)cc1C`, the growth with RPMI-8226 leukemia is 42.7%; in the assay with OVCAR-8 ovarian, 58%; with OVCAR-5 ovarian it was 72.7%; in the assay with OVCAR-4 ovarian, 70.2%; in the assay on SK-OV-3 ovarian, 78.8%; in the assay with IGROV1 ovarian, 80.2%. Moreover, the growth in the assay with OVCAR-3 ovarian was 80.3%; with HS 578T breast, 64.6%; with T-47D breast it was 32.6%; in the assay on BT-549 breast, 50.7%; in the assay on MDA-MB-435 melanoma, -13.2% (active); with SW-620 colon, 44.2%. Also, the growth with MCF7 breast is 50.9%; in the assay on HCT-116 colon, 70%; in the assay with HCC-2998 colon it was 60.7%; in the assay with MDA-MB-468 breast it was -7.11% (active).

Consider `COc1ccc([C@H]2C(C(=O)c3ccc(Cl)cc3)C3(N[C@@H]2c2ccccc2)C(=O)Nc2ccc(Cl)cc23)cc1` (stereo not given in full), for which the growth is -11% (active) with RPMI-8226 leukemia; 15.3% in the assay on OVCAR-8 ovarian; -23.4% (active) with OVCAR-5 ovarian; 20.4% in the assay with OVCAR-4 ovarian; 17.3% with SK-OV-3 ovarian; -1.76% (active) in the assay with IGROV1 ovarian. The growth in the assay with OVCAR-3 ovarian was -10.8% (active); in the assay with HS 578T breast, -10.1% (active); with T-47D breast it was 9.93% (active); in the assay with BT-549 breast it was 7.71% (active); in the assay with MDA-MB-435 melanoma, -57.5% (active); in the assay with SW-620 colon, 4.15% (active). For the same compound, the growth is -4.24% (active) in the assay with MCF7 breast; 2.1% (active) with HCT-116 colon; -59.3% (active) in the assay on HCC-2998 colon; -23.4% (active) with KM12 colon; -3.62% (active) in the assay with MDA-MB-468 breast.
